High-throughput results as filed in PubChem.
Hits are enriched below; roughly 19% of the tested compounds scored in any of these assays.
DT40 TDP1 no CPT: qHTS for Inhibitors of human tyrosyl-DNA phosphodiesterase 1 (TDP1): qHTS in cells in absence of CPT; 420,000 compounds, 15% hits; Potency, µM (highest dose often 46.2 µM), without a hit: at the highest dose activity change, negative = growth inhibition, usual class: inhibitors; AID 686978, 2013; DT40 Tdp1-/- hTDP1 cells, no CPT, ATP luminescence, 48 h; further: potency means the concentration at half of the fitted maximal effect; nearly all actives have a fitted effect of over 55% in size
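Stably hTDP1-transfected Tdp1-null chicken DT40 cells were treated with library compounds minus camptothecin and grown for at least 48 hr at 37 °C, after which cellular ATP was quantified by luminescence.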
HT1080-NT tox: kills 2HG-producing HT-1080-NT fibrosarcoma cells | HT-1080-NT fibrosarcoma viability, CellTiter-Glo ATP luminescence, 48 h | Potency, µM (top dose mostly 46.1 µM), inactives show at the top dose activity, negative = less viability, usual class: cytotoxic | 360,000 compounds, 1.6% hits | AID 686970;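 further: NT is the 2HG producing partner of a matched IDH1 knockdown line; potency means the concentration at half of the fitted maximal effect; 0% = DMSO-treated cells and -100% = media-only wells without cells; nearly all actives have a fitted effect of over 55% in size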
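Viability by CellTiter-Glo luminescence after 48 h compound exposure at 37C of HT-1080-NT cells (750/well, RPMI, 5% FBS). % activity scaled between DMSO wells and medium-only wells, then curve-fitted and categorized by curve class.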
IL1B secr inh: inflammasome signaling inhibition, IL-1 beta readout. THP-1 LPS/ATP IL-1B secretion, AlphaLISA, 16 h; active compounds read low. activity change, % at 57.5 µM. 360,000 compounds, 4.7% hits; in the data active means activity change below about -50%; inconclusive means mostly about -30% to -49%
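Secreted IL-1B measured by AlphaLISA bead assay after 16 h compound exposure of THP-1 cells; compounds (final up to 57.5 uM) added 1 h before LPS (250 ng/mL) and ATP (1.25 mM) stimulation; lower signal means less secretion.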
TDP1 cell CPT: growth inhibition of DT40 Tdp1-/-;hTDP1 cells with camptothecin (screen for TDP1 inhibitors); 420,000 compounds, 12% hits; chicken DT40 Tdp1-/-;hTDP1 cells + 20 nM CPT, ATP luminescence, 48 h; AID 686979; Potency, µM (doses to about 46.2 µM), without a hit: at the top dose activity change, negative = growth inhibition, hits mostly inhibitors; further: potency means the concentration at half of the fitted maximal effect; nearly all actives have a fitted effect of over 55% in size
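Chicken DT40 Tdp1-/- cells stably complemented with human TDP1 were seeded at 400 cells/well in medium containing 20 nM camptothecin, exposed to pin-transferred compounds, and grown at 37 °C for at least 48 hr. Viability was read as ATP luminescence.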
HT1080 IDH1KD tx: toxicity to HT-1080 IDH1 knockdown cells (counter line) | HT-1080 IDH1 knockdown viability, ATP luminescence, 48 h | Potency, µM (titrated, usually from 46.1 µM), for inactives: top-dose activity, negative = toxicity, most hits filed as cytotoxic | 360,000 compounds, 2% hits | AID 686971;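 further: potency means the concentration at half of the fitted maximal effect; 0% = DMSO wells and -100% = cell-free medium wells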
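Cytotoxicity counter-line: IDH1KD HT-1080, 48 h, CellTiter-Glo. Curves classed by r2, magnitude and activity.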
An asterisk follows results filed as active; ? = inconclusive; nt = no result given; [ ] = another dose, or the depositor's remark. Unless noted, the call rests on the fitted dose curve; in most records, active means well fitted curve in the direction sought with a large enough effect; inconclusive means small, poorly fitted or top-dose-only effect, or another doubt; inactive means no such curve, though single readings can be large; an effect the other way counts as inactive or inconclusive. Unless noted, on the % scale 0 is the no-effect control and ±100 the full control effect.

SMILES | DT40 TDP1 no CPT | HT1080-NT tox | IL1B secr inh | TDP1 cell CPT | HT1080 IDH1KD tx
CCCCOC(=O)c1ccc(NC(=O)c2csnn2)cc1 | -24.4% | nt | nt | -18.2% | nt
O=C(Nc1ccc([N+](=O)[O-])cc1Cl)c1cc(Br)ccc1O | 0.447µM* | nt | nt | 0.794µM* | nt
CN1CCN(C(=O)CSc2nnc(COc3ccc(Cl)cc3)o2)CC1 | -18.0% | 1.4% | -7.0 | 1.3% | -7.5%
O=C(O)c1ccc(/C=C2\SC(=S)N(NC(=O)c3ccccc3[N+](=O)[O-])C2=O)cc1 | -5.8% | 0.8% | -10.3 | -2.8% | 0.0%
COC(=O)C1=C(C)NC(C)=C(C(=O)OCC2CCCO2)C1c1cccc(Br)c1 (configuration not stated) | ? | -2.8% | ? | ? | -0.9%
O=C(CCCN1C(=O)/C(=C/c2ccccc2Cl)SC1=S)NNC(=O)c1ccccc1 | 16.4µM* | 5.2% | -102.4* | 18.4µM* | 10.0%
Cc1ncc2c(c1CNS(=O)(=O)N(C)C)CCN(C(=O)/C=C/c1cccc(F)c1)C2 | -18.4% | nt | nt | -12.4%[9.04 µM] | nt
CN1CCN(C2=C(NS(=O)(=O)c3ccccc3)C(=O)c3ccccc3C2=O)CC1 | ? | -3.1% | 5.1 | 23.1µM* | 1.6%
COc1ccc(C(c2c(NC(C)=O)sc3c2CCCC3)N2CCN(CCO)CC2)cc1OC (configuration not stated) | -26.4% | -1.1% | -14.1 | -17.7% | -0.6%
CCOc1ccc(NC(=O)COC(=O)C2CC2C)cc1 (configuration not stated) | 18.4µM* | 10.0% | 8.8 | ? | 11.9%
CCCCNC(=O)C1CCN(c2nc3ccccc3nc2C(F)(F)F)CC1 | ? | nt | nt | 16.4µM* | nt
O=[N+]([O-])c1ccc(Oc2cccc3cccnc23)c([N+](=O)[O-])c1 | 6.51µM* | ? | -28.6 | 5.17µM* | 23.1µM*
O=C(Nc1ccccc1)c1nc(S(=O)(=O)Cc2ccccc2F)ncc1Cl | 1.12µM* | nt | nt | 1.12µM* | nt
COc1ccccc1CN1CC(C(=O)NCc2cnn(C)c2)CCC1=O (configuration not stated) | 0.4% | 6.4% | 0.8 | -4.9% | 0.6%
COc1cc2ncnc(NCc3ccc(C)o3)c2cc1OC | 20.6µM* | 0.2% | -17.9 | ? | 0.5%
CCn1nc(C)cc1C(=O)N1CCc2c([nH]c3ccccc23)C1c1cc(F)ccc1F (configuration not stated) | ? | ? | ? | ? | 23.1µM*
CCN(CC)S(=O)(=O)c1ccc(NN=C2CCN(C)CC2)c([N+](=O)[O-])c1 | -5.8% | -19.2% | -8.6 | -0.9% | -20.3%
O=C(Nc1ccccc1Cl)Nc1ccnn1C1CCN(C(=O)C2CCOC2)CC1 (configuration not stated) | -0.2% | 0.5% | -24.9 | 1.8% | -2.3%
Cc1ccc(C(=O)NC(N2CCCC2)C(Cl)(Cl)Cl)cc1 (configuration not stated) | -18.6% | -2.7% | 18.8 | -19.7% | -9.8%
CC(=O)N1c2c(cc(Br)cc2S(=O)(=O)NCc2cccnc2)CC1C (configuration not stated) | -21.4% | -3.6% | 26.5 | 0.5% | -4.4%
COc1ccc(CNC(=O)c2cc3cccc4c3n2CC(C)S4)cc1OC (configuration not stated) | 23.1µM* | nt | nt | ? | nt
CCOC(=O)c1c(N)n(C2CC(C)(C)NC(C)(C)C2)c2nc3ccccc3nc12 | -26.5% | ? | -65.1* | ? | ?
CN1C(=O)/C(=N/OC(=O)c2ccccc2)c2ccccc21 | 11.6µM* | 0.9% | 0.0 | 7.31µM* | -2.1%
Cc1sc2nc(CN3CCCCC3)nc(Nc3ccc4c(c3)OCCO4)c2c1C | 2.4% | 11.4% | 0.0 | 0.2% | 8.8%
N#Cc1ccsc1NC(=O)CN1CCN(S(=O)(=O)c2ccc3ccccc3c2)CC1 | 16.4µM* | 1.2% | 19.1 | ? | -0.2%
SMILES | DT40 TDP1 no CPT | HT1080-NT tox | IL1B secr inh | TDP1 cell CPT | HT1080 IDH1KD tx
COc1ccccc1OCC(=O)NCC1CCCN(C(=O)c2ccccc2SC)C1 (configuration not stated) | 14.6µM* | 10.4% | 14.2 | ? | 8.1%
Cc1ccc(C)c(NC(=O)c2ccc3c(c2)CCCN3S(C)(=O)=O)c1 | -13.3% | nt | nt | -15.5% | nt
Clc1cccc(-c2nc3ccc(Cl)cn3c2Cc2ccccc2)c1 | 16.4µM* | -21.0% | 20.2 | ? | ?
Cc1cc(C)n(-c2ccc(C(=O)Nc3cc(S(=O)(=O)N(C)C)ccc3Cl)cc2)n1 | ? | -1.7% | -24.2 | 16.4µM* | -7.3%
CCN(CC)c1ccc(/C=N/NC(=O)c2cccc(S(=O)(=O)Nc3ccccc3OC)c2)cc1 | -15.9% | -23.6% | 0.0 | -17.3% | ?
Oc1c(Cl)cc(Cl)cc1Sc1cc(Cl)cc(Cl)c1O | 23.1µM* | nt | nt | ? | nt
CC(Sc1ncccn1)C(=O)NC1(C#N)CCCCC1 (configuration not stated) | 3.2% | 6.4% | -5.3 | 9.9% | 12.6%
COc1ccc(NC(=O)CSc2ccc3nnc(-c4ccccn4)n3n2)cc1OC | 10.6% | -0.9% | 9.5 | 5.6% | 7.3%
Fc1ccc(OCCCCCN2CCCC2)cc1 | -5.3% | -15.2% | -1.0 | -20.2% | -26.4%
CCOC(=O)[C@]12CCCC=C1N(CCC1=CCCCC1)C(=O)[C@H](CC(=O)NCCC(C)C)C2 | 11.6µM* | ? | -20.0 | 14.6µM* | ?
CC(C)c1ccc(/C=N/NC(=O)c2ccc(-n3cnnn3)cc2)cc1 | 11.6µM* | ? | -18.7 | ? | ?
O=C(c1ccccc1)c1ccc(OCCCN2CCCC2)cc1 | -20.0% | 17.4% | 0.6 | -0.7% | 4.2%
C=CCC1(CC=C)CCCN1C(=O)c1ccc2oc(CCCC)nc2c1 | 10.3µM* | -3.7% | -23.9 | 11.6µM* | -16.0%
Cc1cc[n+]2c3c(cccc13)CCC2 | 18.4µM* | 6.6% | 43.8 | 20.6µM* | -9.4%
Cc1[nH]n(-c2ccccc2)c(=O)c1/C=C1/C=c2ccccc2=N1 | 20.6µM* | -0.6% | 18.9 | ? | -4.8%
CCCN1CNC(=S)N(c2cc(C)ccc2C)C1 | -9.3% | -4.5% | -16.0 | -6.3% | -12.6%
CC(=O)Nc1cc(-c2ccccc2)ccc1O | ? | -5.5% | 13.2 | 20.6µM* | -3.0%
CC1CCN(C(=O)c2ncn3c2c(=O)[nH]c2cccnc23)CC1 | -22.0% | 7.3% | 8.2 | -6.2% | 9.3%
CCCC(=O)N1CCC1(C)C(=O)Nc1cc(C)ccc1C (configuration not stated) | 6.7% | 22.9% | 20.8 | -1.4% | 0.0%
COCc1ccc(CN2CCCC(CCC(=O)NCc3cccc(OC)c3)C2)o1 (configuration not stated) | -6.8% | -0.4% | 0.8 | 2.8% | 0.4%
